Bioassay records deposited in PubChem by National Center for Advancing Translational Sciences (NCATS).
Pf growth 48h: P. falciparum growth inhibition at 48 hours (one generation). P. falciparum luciferase growth in erythrocytes, 48 h. 310,000 tested, 5.9% active. Potency, µM (titrated, usually from 28.7 µM), for the others: at the highest dose activity change, negative = inhibition, actives largely listed as inhibitors
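In quantitative HTS format, infected erythrocytes bearing luciferase-reporter parasites were treated for a single generation at 37 C. Luminescence after adding detection reagent served as the growth measure.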
AmpC no deterg: blocks E. coli AmpC beta-lactamase in detergent-free assay. AmpC nitrocefin hydrolysis, absorbance 480 nm, 0.0001% Triton. AID 485341. 330,000 tested, 0.52% active. P00811. Potency, µM (highest dose often 57.1 µM), inactives show at the highest dose activity change, negative = inhibition, hits mostly inhibitors;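 note: plate controls were no compound for no effect and no enzyme for full effect; nearly all actives have a fitted effect of over 20% in size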
Target sequence (P00811 whole entry, looked up): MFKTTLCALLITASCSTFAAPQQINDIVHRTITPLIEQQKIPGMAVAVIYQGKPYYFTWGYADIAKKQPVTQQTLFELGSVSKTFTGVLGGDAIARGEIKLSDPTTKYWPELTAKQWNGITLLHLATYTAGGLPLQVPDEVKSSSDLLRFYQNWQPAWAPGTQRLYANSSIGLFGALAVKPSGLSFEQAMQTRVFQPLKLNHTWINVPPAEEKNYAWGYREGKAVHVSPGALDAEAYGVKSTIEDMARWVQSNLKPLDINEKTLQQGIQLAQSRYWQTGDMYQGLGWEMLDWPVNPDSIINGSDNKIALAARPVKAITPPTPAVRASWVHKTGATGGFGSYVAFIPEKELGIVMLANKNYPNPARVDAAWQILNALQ
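20 mM phosphate pH 7.0 + 0.01% (detergent screen) or 0.0001% Triton X-100; 5.3 nM AmpC reagent; cpd preinc 15 min RT; nitrocefin (800 uM stock) to start; A480 q20 s × 4 min; Activity was normalised to no-enzyme and no-compound control wells.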
HCV inh: blocks hepatitis C virus | 340,000 tested, 3.4% active | Potency, µM (top dose mostly 41.8 µM), for the others: top-dose activity change, negative = inhibition, most hits filed as inhibitors | Huh7.5.1 HCVcc-Cre infection, luciferase reporter, 44 h
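Whole-lifecycle infectious HCVcc-Cre system; cells 1,000/well, compound then virus (~0.5 moi) added 4 h after plating, 44 h culture. Luciferase read 15 sec following 15 min substrate incubation, room temp.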
Pf growth 96h: P. falciparum growth inhibition at 96 hour, primary screen for plastid delayed-death inhibitors; P. falciparum luciferase reporter growth, 96 h; Potency, µM (top dose mostly 28.7 µM), for inactives: top-dose activity change, negative = inhibition, actives largely listed as inhibitors; 320,000 tested, 6.9% active
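Erythrocytes infected with luciferase-expressing P. falciparum were dispensed at 2% hematocrit and 0.05% parasitemia (final), then incubated with compounds 96 hours at 37 C in 5% CO2. Luminescence after detection reagent addition reported growth.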
AmpC inh detg: inhibitors of E. coli AmpC beta-lactamase with detergent. P00811. AmpC hydrolysis of nitrocefin, absorbance 480 nm, 0.01% Triton. Potency, µM (highest dose often 114 µM), for inactives: top-dose activity change, negative = inhibition, hits mostly inhibitors. 370,000 tested, 0.041% active;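 note: 0% = no-compound wells and -100% = no-enzyme wells; nearly all actives have a fitted effect of over 25% in size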
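20 mM phosphate pH 7.0 + 0.01% (detergent screen) or 0.0001% Triton X-100; 5.3 nM AmpC reagent; cpd preinc 15 min RT; nitrocefin (800 uM stock) to start; A480 q20 s × 4 min; Activity was normalised to no-enzyme and no-compound control wells.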
AMA1-RON2 inh: disrupts binding of P. falciparum AMA1 to RON2 | AlphaScreen AMA1-biotinylated RON2 peptide binding | Potency, µM (series often up to 58.2 µM), inactives show at the highest dose activity change, negative = inhibition, most hits filed as inhibitors | 360,000 tested, 0.2% active | AID 720542;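 note: 0% = vehicle wells and -100% = peptide control; nearly all actives have a fitted effect of over 45% in size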
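AMA1 (3D7) with his tag at 25 nM final met compounds first, then biotinylated RON2 peptide at 25 nM; detection used donor plus acceptor beads, 10 µg/mL apiece, read by AlphaScreen after 30 min at room temperature.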
Starred values were filed as active, the others as inactive; [ ] = dose if it differs, or a comment. Sampled rows, rich in hits. Any-hit rate of the full collection: about 11%. Calls come from the whole dose curve; as a rule, active = well fitted curve in the direction sought with a large enough effect; inconclusive = small, poorly fitted or top-dose-only effect, or another doubt; inactive = no such curve, though single readings can be large; an effect the other way counts as inactive or inconclusive. Unless noted, % is set by controls: 0 for no effect and ±100 for the full control effect; potency is the fitted concentration of half-maximal effect.

Cc1ccccc1CN1C(=O)Nc2ccccc2C(=O)N1C(C)(C)C was read as Pf growth 48h -4.8%, AmpC no deterg -7.0%, HCV inh 4.4%, AmpC inh detg inconclusive and AMA1-RON2 inh -3.3%.
`Cc1cccc(OCCCC(=O)Nc2ccc(S(=O)(=O)Nc3ncccn3)cc2)c1C` gave Pf growth 48h 5.6%, AmpC no deterg inconclusive, HCV inh 13.9%, Pf growth 96h 2.08µM*, AmpC inh detg -6.8% and AMA1-RON2 inh -15.0%.
Cc1ccc(F)cc1NC(=O)CSc1nnc(CNC(=O)c2ccco2)n1C was read as Pf growth 48h 31.1%, AmpC no deterg -14.2%, HCV inh 17.3%, Pf growth 96h -1.1%, AmpC inh detg -3.8% and AMA1-RON2 inh 18.7%.
`Cc1ccc(C(=O)OCC(=O)c2c[nH]c3ccccc23)cc1` gave Pf growth 48h 89.8%, AmpC no deterg -41.7%, HCV inh -13.7%, Pf growth 96h 173.5%, AmpC inh detg -12.8% and AMA1-RON2 inh -11.0%.
`CCOC(=O)c1cc(C(C)=O)c(=O)[nH]c1C` gave Pf growth 48h 17.8%, AmpC no deterg -5.2%, HCV inh -3.5%, Pf growth 96h 34.4%, AmpC inh detg 2.8% and AMA1-RON2 inh 2.9%.
For COc1ccc(N(CC(=O)N2CCOCC2)S(C)(=O)=O)cc1OC the results were Pf growth 48h -4.5%, AmpC no deterg 2.2%, HCV inh 1.6%, Pf growth 96h 13.1µM*, AmpC inh detg 2.2% and AMA1-RON2 inh -7.5%.
`COc1ccc(NC(=O)C2CCCN(C(=O)c3cnn(-c4ccccc4)c3-n3cccc3)C2)cc1` (stereo not drawn) gave AmpC inh detg -4.7%.
CCc1ccc(NC(=O)CSc2ccc3nc(-c4ccc(OC)cc4)cn3n2)cc1 was read as AmpC inh detg 0.8%.
For O=C(CC1N=C2c3ccccc3N=C(SCc3ccc(F)cc3)N2C1=O)NCc1ccco1 (stereo not drawn) the results were Pf growth 48h 0.738µM*, AmpC no deterg 13.9%, HCV inh inconclusive, Pf growth 96h 13.1µM*, AmpC inh detg -3.0% and AMA1-RON2 inh 5.1%.
Screening Cc1ccc(CSc2nnc(-c3cccs3)n2C)cc1 returned Pf growth 48h 11.7µM*, AmpC no deterg 0.4%, HCV inh 7.3%, Pf growth 96h 16.2%, AmpC inh detg -3.2% and AMA1-RON2 inh 5.6%.
Screening Cc1ccc(NC(=O)CSC2=C(C#N)C(c3ccc4c(c3)OCO4)CC(=O)N2)cc1C (stereo not drawn) returned Pf growth 48h inconclusive, AmpC no deterg -28.9%, HCV inh inconclusive, Pf growth 96h inconclusive, AmpC inh detg -4.4% and AMA1-RON2 inh -8.5%.
Screening COc1ccc(OCC2c3cc(OC)c(OC)cc3CCN2C(=O)COc2ccc(Cl)cc2Cl)cc1 (stereo not drawn) returned AmpC inh detg 6.7%.
For COc1ccccc1NC(=O)CN1CCN(CC(=O)Nc2ccc(F)cc2F)CC1 the results were Pf growth 48h 28.5%, AmpC no deterg -13.0%, HCV inh 1.1%, Pf growth 96h 4.15µM*, AmpC inh detg 2.7% and AMA1-RON2 inh 7.2%.
O=C(CSc1nnc(Cc2cccs2)n1-c1ccccc1)NCc1ccc2c(c1)OCO2 was read as Pf growth 48h -21.2%, AmpC no deterg 2.1%, HCV inh 5.2%, AmpC inh detg -6.4% and AMA1-RON2 inh 21.4%.
`COc1ccc(C(=O)Nc2nc(-c3ccccc3)c(C(C)=O)s2)c(OC)c1` gave Pf growth 48h 15.0%, AmpC no deterg 1.2%, HCV inh 12.6µM*, Pf growth 96h 13.1%, AmpC inh detg -0.8% and AMA1-RON2 inh 29.7%.
For CCOC(=O)C1=C(CS(=O)(=O)c2ccccc2)NC(=O)NC1c1cc(OC)c(O)c(OC)c1 (stereo not drawn) the results were Pf growth 48h 16.7%, AmpC no deterg -35.7%, HCV inh 12.3%, Pf growth 96h 2.62µM*, AmpC inh detg -11.5% and AMA1-RON2 inh 0.9%.
COc1ccc(N(C)C(=O)c2nc(-c3cccc(F)c3)n3c2CCCCC3)c(OC)c1 was read as AmpC inh detg 13.9%.
Screening CCCC(=O)O[C@]1(C(=O)CCl)[C@@H](C)C[C@H]2[C@@H]3CCC4=CC(=O)C=C[C@]4(C)[C@@]3(F)C(=O)C[C@@]21C returned Pf growth 48h 1.65µM*, AmpC no deterg 69.6%, HCV inh 2.7%[8.37 µM], Pf growth 96h 1.31µM*, AmpC inh detg -14.8% and AMA1-RON2 inh 8.7%.
`CCOc1ccc(C(CCc2ccccc2)NC(=O)c2ccccc2)cc1OCC` (stereo not drawn) gave Pf growth 48h 4.65µM*, AmpC no deterg -4.5%, HCV inh 0.5%, AmpC inh detg -10.3% and AMA1-RON2 inh -6.7%.
`CCOC(=O)C1(C)C=C(Nc2ccc(C(N)=O)cc2)C(=O)N1c1ccccc1` (stereo not drawn) gave AmpC inh detg 6.0%.
COCCNC(=S)N(CCc1c(C)[nH]c2ccc(C)cc12)Cc1ccco1 was read as Pf growth 48h inconclusive, AmpC no deterg 50.4%, HCV inh inconclusive, Pf growth 96h inconclusive, AmpC inh detg -3.9% and AMA1-RON2 inh -20.4%.
For COC(=O)[C@]1(C)N[C@H](c2ccc(-c3cccc(Cl)c3)cc2)[C@@H]2C(=O)N(C)C(=O)[C@@H]21 the results were AmpC no deterg 27.8%, HCV inh 23.9% and AMA1-RON2 inh -12.5%.
For COc1cc(CN/C(C)=C(\C#N)C(N)=O)cc(OC)c1OC the results were Pf growth 48h 21.2%, AmpC no deterg -1.6%, HCV inh -14.9%, Pf growth 96h 2.08µM*, AmpC inh detg -1.0% and AMA1-RON2 inh 4.4%.
Screening CCOc1ccccc1N1CCN(CC(=O)Nc2nccs2)CC1 returned AMA1-RON2 inh 2.8%.
`C#CCOc1ccc(Br)cc1/C=N/O` gave AmpC no deterg -27.2%, HCV inh inconclusive, Pf growth 96h 11.6%, AmpC inh detg -0.5% and AMA1-RON2 inh 5.8%.
C=CCn1c(SCc2ccc(C(=O)Nc3nccs3)cc2)nnc1-c1ccc(C)c(Cl)c1 was read as Pf growth 48h inconclusive, AmpC no deterg -17.4%, HCV inh 8.91µM*, Pf growth 96h 114.5%, AmpC inh detg inconclusive and AMA1-RON2 inh 36.9%.
Screening Cc1noc(C)c1CSCC(=O)N1CCN(c2ccc([N+](=O)[O-])cc2)CC1 returned AmpC no deterg -2.3%, HCV inh 11.2µM*, Pf growth 96h 11.7µM*, AmpC inh detg inconclusive and AMA1-RON2 inh -3.3%.
`O=C(NCCCN1CCOCC1)c1cc(C(=O)C2CCCCC2)c[nH]1` gave Pf growth 48h 10.4µM*, AmpC no deterg -14.6%, HCV inh 20.0%, Pf growth 96h 0.0%, AmpC inh detg -11.3% and AMA1-RON2 inh -16.5%.
